Records with an inconclusive call do not appear. The source made the active and inactive calls. Rule for the calls: active = hit-call score of the fitted dose curve at least 0.9, where 1 is the maximum; inconclusive = response in the unintended direction; inactive = score below 0.9.

Read-out in this test: HMG-CoA synthase (HMGCS2), HMGCS2 (gene 3158)
In words: CLD_HMGCS2_48hr: CellzDirect (CLD) Gene Expression Assay for HMG-CoA synthase (HMGCS2) at 48 hours (AID 2283711). How it is done: CLD_48hr is a cell-based, multiplexed-readout assay that uses hepatocyte, a human liver primary cell, with measurements taken at 48 hours after chemical dosing in a 96-well plate.CLD_HMGCS2_48hr is one of 16 assay component(s) measured or calculated from the CLD_48hr assay. It is designed to make measurements of mRNA induction, a form of inducible reporter, as detected with chemiluminescence signals by Quantitative Nuclease Protection Assay (qNPA) technology.Data from the assay component CLD_HMGCS2_48hr was analyzed at the endpoint, CLD_HMGCS2_48hr, in the positive analysis fitting direction relative to DMSO as the negative control and baseline of activity. Using a type of inducible reporter, gain-of-signal activity can be used to understand changes in the reporter gene as they relate to the gene HMGCS2. Furthermore, this assay endpoint can be referred to as a primary readout. To generalize the intended target to other relatable targets, this assay endpoint is annotated to the lyase intended target family, where subfamily is HMG-CoA synthase.
Human hepatocyte cultures were treated daily for two consecutive days with fresh dosing solutions containing appropriate concentrations of the 320 ToxCast chemicals (chemical identities were blinded to CellzDirect and other ToxCast collaborators), vehicle control (0.2% DMSO), and positive control inducers as summarized in Table 1. Due to the large number of treatment groups and chemicals examined, the ToxCast chemicals were divided into two groups (spanning two independent cultures of hepatocytes from separate donor preparations (Hu778: ToxCast plates 1 and 2; Hu776: ToxCast plates 3 and 4). Each preparation of human hepatocyte cultures was treated with respective vehicle control, medium only control, set of six positive controls/reference chemicals for the five hepatic receptor pathways, and a subset of eight of the ToxCast chemicals (indoxacarb, pyrithiobac-sodium, norflurazon, cyhalofop-butyl, methomyl, thiram, acetochlor, and propiconazole). These replicate data, coupled with internal replicates designed within the blinded ToxCast chemical library, provided additional data to evaluate interindividual differences between hepatocyte preparations and their potential impact on chemical profiles.Cell morphology and integrity were evaluated using phase-contrast microscopy as an indicator of hepatocyte cell health (Tyson & Green, 1987). Cultures for each treatment group (i.e., media, vehicle [0.2% DMSO], positive control inducers [multiple concentrations], and the ToxCast chemicals [multiple concentrations]) were observed and cell morphology was assessed relative to vehicle control cultures at each harvest time point (0, 6, 24, or 48 h). […] Images were evaluated at the conclusion of the study to assess changes in cell integrity and account for the effects of chemical exposure on uncharacteristic changes in concentration-dependent gene expression profiles. The results from these determinations of apparent cytotoxicity were annotated (yes/no) alongside the corresponding qNPA data for reference.At the conclusion of each treatment period, hepatocyte cultures (96-well) were washed with 1 volume of HBSS, lysed by addition of 25 ul ArrayPlate lysis buffer (HTG, Tucson, AZ), and 70 ul/well of Denaturation Oil, denatured by incubation at 95C for 10 min, and frozen at approximately -70C until analysis by nuclease protection assay (qNPA) (Roberts et al., 2007). For qNPA analysis, cell lysates were thawed at 50C for approximately 30 min, qNPA probes were added, and samples were incubated at 95C for 10 min to begin the detection process by denaturing the target RNA, dissociating the duplexes and secondary structure hybridization. At the conclusion of the hybridization period, S1 nuclease reagent was added to each sample to digest all nonprotected nucleotides at 50C for 60-90 min. […]
On to `CCCCOC(=O)[C@@H](C)Oc1ccc(Oc2ccc(C#N)cc2F)cc1`, for which the result was inactive.
Turning to `CC(=NC#N)N(C)Cc1ccc(Cl)nc1`, the compound was called inactive.
In the case of `COP(=O)(OC)SCn1c(=O)oc2cc(Cl)cnc21`, the compound was called inactive.
Turning to `CCCSP(=O)(OCC)SCCC`, the call was inactive.
With `CCCSP(=O)(OCC)Oc1ccc(Br)cc1Cl` (stereo not given), the result was inactive.
As for `CC(C1CC1)C(O)(Cn1cncn1)c1ccc(Cl)cc1` (stereo not given), the compound was called inactive.
As for `CC(COc1ccc(Oc2ccccc2)cc1)Oc1ccccn1` (stereo not given), the result was inactive.
In the case of `C[N+]1(C)CCCCC1`, the compound was called inactive.
Consider `CCCOc1nn(C(=O)NS(=O)(=O)c2ccccc2C(=O)OC)c(=O)n1C`, for which the result was inactive.
As for `COP(=O)(OC)C(O)C(Cl)(Cl)Cl` (stereo not given), the call was inactive.
Consider `COP(=O)(NC(C)=O)SC` (stereo not given), for which the call was inactive.
As a reminder, the AC50 is the concentration giving half of the maximal activity seen. Turning to `O=C(O)c1cc(Oc2ccc(C(F)(F)F)cc2Cl)ccc1[N+](=O)[O-]`, the concentration at half-maximal activity (AC50) was 26 nM (active).
On to `CCNc1nc(Cl)nc(NC(C)(C)C#N)n1`, for which the outcome was inactive.
For `CC[C@H](C)[C@H]1O[C@]2(C=C[C@@H]1C)C[C@@H]1C[C@@H](C/C=C(\C)[C@@H](O[C@H]3C[C@H](OC)[C@@H](O[C@H]4C[C@H](OC)[C@@H](NC)[C@H](C)O4)[C@H](C)O3)[C@@H](C)/C=C/C=C3\CO[C@@H]4[C@H](O)C(C)=C[C@@H](C(=O)O1)[C@]34O)O2`, the compound was classed as inactive.
`COc1cc(OC)nc(Sc2cccc(Cl)c2C(=O)O)n1`: the outcome was inactive.
In the case of `CCCCN(CC)c1c([N+](=O)[O-])cc(C(F)(F)F)cc1[N+](=O)[O-]`, the result was inactive.
Turning to `Cc1ccn2nc(S(=O)(=O)Nc3c(F)cccc3F)nc2n1`, the compound was classed as inactive.
Regarding `CN(C)[C@@H]1C(=O)C(C(N)=O)=C(O)[C@@]2(O)C(=O)C3=C(O)c4c(O)cccc4[C@@](C)(O)[C@H]3[C@H](O)[C@@H]12`, the AC50 is 164 nM (active).
For the compound `CCOP(=S)(OCC)Oc1ccc2c(C)c(Cl)c(=O)oc2c1`, the AC50 is 12.5 nM (active).
On to `CN(C)C(=O)Nc1cccc(C(F)(F)F)c1`, for which the compound was called inactive.
Regarding `CN1COCN(Cc2cnc(Cl)s2)C1=N[N+](=O)[O-]`, the outcome was inactive.
Take `N#CSCSC#N`: the call was inactive.
Same read-out and setting: for `CC(C)N(C(=O)SCC(Cl)=C(Cl)Cl)C(C)C` the value was “inactive”; for `CCOP(=S)(OCC)Oc1ccc([N+](=O)[O-])cc1`, “inactive”.
On to `C#CC(C)(C)NC(=O)c1cc(Cl)cc(Cl)c1`, for which the AC50 is 9.4 nM (active).
For `CNC(=O)ON=C(SC)C(=O)N(C)C`, the call was inactive.
Consider `CCCCSP(=O)(SCCCC)SCCCC`, for which the outcome was inactive.
Regarding `C=C(C)[C@H]1Cc2c(ccc3c2O[C@@H]2COc4cc(OC)c(OC)cc4[C@@H]2C3=O)O1`, the result was inactive.
On the same count and under the same terms, for `CCc1cnc(C2=NC(C)(C(C)C)C(=O)N2)c(C(=O)O)c1` (stereo not given) the value was “inactive”; for `CC1=NNC(=O)N(/N=C/c2cccnc2)C1`, “inactive”.

The values are drawn from PubChem BioAssay (EPA / NIEHS).
